Experimental data from the supplement of paper PMC11732987, “Enantioselective OTUD7B fragment discovery through chemoproteomics screening and high-throughput optimisation” (Communications Chemistry, 2025).

Legend:
Experiment in all cases: log2 ratio of Biotin-Ahx-Ub-VS probe labelling (fragment/DMSO); higher = less target engagement (more negative = stronger competition), active = hit call of the paper (q ≤ 0.05, log2 ratio ≤ -1)
Settings in all cases: compound concentration: 200 uM; treatment time: 3 h
USP34 = USP34 (UniProt Q70CQ2)
Summary of the method: (§1)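 Labelled DUBs from HEK293T lysate were NeutrAvidin-enriched, digested with LysC and trypsin, and run by diaPASEF LC-MS/MS. Before that, each 495 µg sample in Tris/CHAPS/IGEPAL buffer with protease inhibitors was treated in triplicate with fragment at 200 µM or vehicle for 3 h, then with Biotin-Ahx-Ub-VS at 0.5 µM final for 1 h. Values are average log2 ratios of fragment over vehicle by unpaired t-test, based on global-median-normalised Spectronaut label-free quantities from proteins with ≥2 unique peptides.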

USP36 = biological target: T1, USP36 (UniProt Q9P275)
T1 sequence (whole entry): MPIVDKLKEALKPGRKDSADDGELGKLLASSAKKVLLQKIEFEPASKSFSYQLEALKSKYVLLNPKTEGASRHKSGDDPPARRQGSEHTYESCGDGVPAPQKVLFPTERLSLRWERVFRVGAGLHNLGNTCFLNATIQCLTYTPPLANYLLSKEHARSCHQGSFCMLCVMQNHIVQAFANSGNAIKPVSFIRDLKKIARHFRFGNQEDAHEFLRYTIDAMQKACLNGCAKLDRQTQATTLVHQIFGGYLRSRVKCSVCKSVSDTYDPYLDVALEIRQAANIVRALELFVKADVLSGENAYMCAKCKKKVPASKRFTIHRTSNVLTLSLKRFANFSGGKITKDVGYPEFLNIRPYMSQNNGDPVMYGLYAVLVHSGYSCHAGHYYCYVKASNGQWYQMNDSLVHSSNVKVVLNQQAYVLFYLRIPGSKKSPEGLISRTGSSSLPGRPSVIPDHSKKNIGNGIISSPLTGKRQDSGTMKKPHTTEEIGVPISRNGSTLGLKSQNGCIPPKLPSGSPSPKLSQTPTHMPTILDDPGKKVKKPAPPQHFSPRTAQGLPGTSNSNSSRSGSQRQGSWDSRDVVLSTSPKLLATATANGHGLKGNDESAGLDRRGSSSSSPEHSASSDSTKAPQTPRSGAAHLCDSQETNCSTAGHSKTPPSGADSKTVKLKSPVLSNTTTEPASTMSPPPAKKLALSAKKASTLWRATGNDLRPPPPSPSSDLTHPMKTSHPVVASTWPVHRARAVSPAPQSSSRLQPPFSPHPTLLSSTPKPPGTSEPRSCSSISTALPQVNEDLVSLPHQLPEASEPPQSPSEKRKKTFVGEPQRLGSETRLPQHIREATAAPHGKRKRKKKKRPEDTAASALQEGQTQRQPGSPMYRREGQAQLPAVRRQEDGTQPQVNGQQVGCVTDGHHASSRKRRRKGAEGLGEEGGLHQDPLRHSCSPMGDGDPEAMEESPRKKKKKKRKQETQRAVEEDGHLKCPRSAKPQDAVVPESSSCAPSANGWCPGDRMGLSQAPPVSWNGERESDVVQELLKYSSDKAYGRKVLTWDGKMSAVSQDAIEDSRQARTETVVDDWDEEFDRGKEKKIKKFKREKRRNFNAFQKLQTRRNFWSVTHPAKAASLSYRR
Summary of the method: as §1

USP38 = biological target: T2, USP38 (UniProt Q8NB14)
T2 sequence (whole entry): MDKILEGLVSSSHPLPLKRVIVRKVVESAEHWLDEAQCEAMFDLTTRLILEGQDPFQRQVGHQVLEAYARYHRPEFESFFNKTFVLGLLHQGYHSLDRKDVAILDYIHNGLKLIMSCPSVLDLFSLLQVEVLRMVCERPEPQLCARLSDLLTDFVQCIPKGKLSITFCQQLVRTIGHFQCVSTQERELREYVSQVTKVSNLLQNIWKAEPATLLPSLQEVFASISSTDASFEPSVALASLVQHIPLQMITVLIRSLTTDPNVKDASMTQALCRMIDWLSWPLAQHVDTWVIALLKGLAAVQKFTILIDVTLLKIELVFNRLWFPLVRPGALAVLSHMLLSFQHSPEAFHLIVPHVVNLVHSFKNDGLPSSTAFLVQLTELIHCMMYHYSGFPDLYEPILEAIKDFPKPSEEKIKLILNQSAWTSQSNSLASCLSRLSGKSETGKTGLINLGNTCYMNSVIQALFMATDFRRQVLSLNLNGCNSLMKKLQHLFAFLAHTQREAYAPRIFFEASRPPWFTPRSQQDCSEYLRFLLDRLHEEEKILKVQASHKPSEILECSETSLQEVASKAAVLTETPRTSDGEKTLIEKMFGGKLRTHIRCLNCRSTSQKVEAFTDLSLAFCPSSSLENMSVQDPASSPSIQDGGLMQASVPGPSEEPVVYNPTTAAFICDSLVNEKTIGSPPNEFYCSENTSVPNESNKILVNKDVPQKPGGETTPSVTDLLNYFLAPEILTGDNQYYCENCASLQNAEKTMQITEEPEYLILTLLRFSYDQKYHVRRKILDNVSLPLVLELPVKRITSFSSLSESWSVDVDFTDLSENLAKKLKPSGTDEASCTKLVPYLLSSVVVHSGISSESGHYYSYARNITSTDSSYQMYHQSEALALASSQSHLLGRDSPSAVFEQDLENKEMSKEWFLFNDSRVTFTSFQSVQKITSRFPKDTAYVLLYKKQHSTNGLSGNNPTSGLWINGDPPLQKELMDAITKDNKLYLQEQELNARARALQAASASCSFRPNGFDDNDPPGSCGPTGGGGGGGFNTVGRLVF
Summary of the method: as §1

USP39 = biological target: T3, USP39 (UniProt Q53GS9)
T3 sequence (whole entry): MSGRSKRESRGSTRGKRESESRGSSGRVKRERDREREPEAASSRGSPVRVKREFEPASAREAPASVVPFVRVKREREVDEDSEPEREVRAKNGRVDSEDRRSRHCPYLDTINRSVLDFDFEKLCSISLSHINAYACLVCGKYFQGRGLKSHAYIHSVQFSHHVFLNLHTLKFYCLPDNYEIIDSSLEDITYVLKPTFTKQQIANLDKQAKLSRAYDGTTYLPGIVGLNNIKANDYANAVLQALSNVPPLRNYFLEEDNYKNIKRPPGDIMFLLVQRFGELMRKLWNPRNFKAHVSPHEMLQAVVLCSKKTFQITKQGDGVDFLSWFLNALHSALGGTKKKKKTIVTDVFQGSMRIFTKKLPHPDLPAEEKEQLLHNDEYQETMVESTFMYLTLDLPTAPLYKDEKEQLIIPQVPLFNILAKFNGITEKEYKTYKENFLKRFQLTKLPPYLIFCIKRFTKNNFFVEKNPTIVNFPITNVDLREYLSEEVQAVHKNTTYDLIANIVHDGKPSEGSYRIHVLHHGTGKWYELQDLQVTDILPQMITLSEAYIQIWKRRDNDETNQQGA
Summary of the method: as §1

USP4 = biological target: T4, USP4 (UniProt Q13107)
T4 sequence (whole entry): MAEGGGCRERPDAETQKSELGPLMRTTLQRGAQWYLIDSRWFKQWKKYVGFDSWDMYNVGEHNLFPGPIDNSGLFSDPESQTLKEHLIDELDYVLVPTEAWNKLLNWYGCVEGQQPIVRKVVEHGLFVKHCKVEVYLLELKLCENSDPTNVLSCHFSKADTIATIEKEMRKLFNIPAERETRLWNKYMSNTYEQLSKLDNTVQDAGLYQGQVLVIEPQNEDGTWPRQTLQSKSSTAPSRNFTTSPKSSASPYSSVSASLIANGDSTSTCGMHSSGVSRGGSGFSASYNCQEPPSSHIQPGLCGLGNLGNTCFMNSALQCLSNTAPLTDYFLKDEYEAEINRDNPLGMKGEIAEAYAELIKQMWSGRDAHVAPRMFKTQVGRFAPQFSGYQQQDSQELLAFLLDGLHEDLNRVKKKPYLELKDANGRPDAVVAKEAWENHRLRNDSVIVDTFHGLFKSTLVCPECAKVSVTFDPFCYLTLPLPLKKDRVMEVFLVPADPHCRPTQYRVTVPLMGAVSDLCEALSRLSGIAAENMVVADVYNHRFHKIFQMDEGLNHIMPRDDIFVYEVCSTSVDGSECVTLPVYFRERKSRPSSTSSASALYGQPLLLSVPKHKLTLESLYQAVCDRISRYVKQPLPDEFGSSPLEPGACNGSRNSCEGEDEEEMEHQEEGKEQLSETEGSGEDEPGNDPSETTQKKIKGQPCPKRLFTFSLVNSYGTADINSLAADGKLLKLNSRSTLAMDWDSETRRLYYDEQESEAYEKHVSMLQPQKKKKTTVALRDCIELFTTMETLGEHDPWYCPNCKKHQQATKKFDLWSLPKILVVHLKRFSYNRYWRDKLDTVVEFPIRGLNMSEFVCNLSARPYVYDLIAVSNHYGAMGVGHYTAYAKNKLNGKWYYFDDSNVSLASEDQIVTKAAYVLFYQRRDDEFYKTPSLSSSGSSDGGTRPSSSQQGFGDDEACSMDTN
Summary of the method: as §1

Measured: log2 ratio of Biotin-Ahx-Ub-VS probe labelling

Sequence of USP34 (Q70CQ2 whole entry, the tested form may be a part): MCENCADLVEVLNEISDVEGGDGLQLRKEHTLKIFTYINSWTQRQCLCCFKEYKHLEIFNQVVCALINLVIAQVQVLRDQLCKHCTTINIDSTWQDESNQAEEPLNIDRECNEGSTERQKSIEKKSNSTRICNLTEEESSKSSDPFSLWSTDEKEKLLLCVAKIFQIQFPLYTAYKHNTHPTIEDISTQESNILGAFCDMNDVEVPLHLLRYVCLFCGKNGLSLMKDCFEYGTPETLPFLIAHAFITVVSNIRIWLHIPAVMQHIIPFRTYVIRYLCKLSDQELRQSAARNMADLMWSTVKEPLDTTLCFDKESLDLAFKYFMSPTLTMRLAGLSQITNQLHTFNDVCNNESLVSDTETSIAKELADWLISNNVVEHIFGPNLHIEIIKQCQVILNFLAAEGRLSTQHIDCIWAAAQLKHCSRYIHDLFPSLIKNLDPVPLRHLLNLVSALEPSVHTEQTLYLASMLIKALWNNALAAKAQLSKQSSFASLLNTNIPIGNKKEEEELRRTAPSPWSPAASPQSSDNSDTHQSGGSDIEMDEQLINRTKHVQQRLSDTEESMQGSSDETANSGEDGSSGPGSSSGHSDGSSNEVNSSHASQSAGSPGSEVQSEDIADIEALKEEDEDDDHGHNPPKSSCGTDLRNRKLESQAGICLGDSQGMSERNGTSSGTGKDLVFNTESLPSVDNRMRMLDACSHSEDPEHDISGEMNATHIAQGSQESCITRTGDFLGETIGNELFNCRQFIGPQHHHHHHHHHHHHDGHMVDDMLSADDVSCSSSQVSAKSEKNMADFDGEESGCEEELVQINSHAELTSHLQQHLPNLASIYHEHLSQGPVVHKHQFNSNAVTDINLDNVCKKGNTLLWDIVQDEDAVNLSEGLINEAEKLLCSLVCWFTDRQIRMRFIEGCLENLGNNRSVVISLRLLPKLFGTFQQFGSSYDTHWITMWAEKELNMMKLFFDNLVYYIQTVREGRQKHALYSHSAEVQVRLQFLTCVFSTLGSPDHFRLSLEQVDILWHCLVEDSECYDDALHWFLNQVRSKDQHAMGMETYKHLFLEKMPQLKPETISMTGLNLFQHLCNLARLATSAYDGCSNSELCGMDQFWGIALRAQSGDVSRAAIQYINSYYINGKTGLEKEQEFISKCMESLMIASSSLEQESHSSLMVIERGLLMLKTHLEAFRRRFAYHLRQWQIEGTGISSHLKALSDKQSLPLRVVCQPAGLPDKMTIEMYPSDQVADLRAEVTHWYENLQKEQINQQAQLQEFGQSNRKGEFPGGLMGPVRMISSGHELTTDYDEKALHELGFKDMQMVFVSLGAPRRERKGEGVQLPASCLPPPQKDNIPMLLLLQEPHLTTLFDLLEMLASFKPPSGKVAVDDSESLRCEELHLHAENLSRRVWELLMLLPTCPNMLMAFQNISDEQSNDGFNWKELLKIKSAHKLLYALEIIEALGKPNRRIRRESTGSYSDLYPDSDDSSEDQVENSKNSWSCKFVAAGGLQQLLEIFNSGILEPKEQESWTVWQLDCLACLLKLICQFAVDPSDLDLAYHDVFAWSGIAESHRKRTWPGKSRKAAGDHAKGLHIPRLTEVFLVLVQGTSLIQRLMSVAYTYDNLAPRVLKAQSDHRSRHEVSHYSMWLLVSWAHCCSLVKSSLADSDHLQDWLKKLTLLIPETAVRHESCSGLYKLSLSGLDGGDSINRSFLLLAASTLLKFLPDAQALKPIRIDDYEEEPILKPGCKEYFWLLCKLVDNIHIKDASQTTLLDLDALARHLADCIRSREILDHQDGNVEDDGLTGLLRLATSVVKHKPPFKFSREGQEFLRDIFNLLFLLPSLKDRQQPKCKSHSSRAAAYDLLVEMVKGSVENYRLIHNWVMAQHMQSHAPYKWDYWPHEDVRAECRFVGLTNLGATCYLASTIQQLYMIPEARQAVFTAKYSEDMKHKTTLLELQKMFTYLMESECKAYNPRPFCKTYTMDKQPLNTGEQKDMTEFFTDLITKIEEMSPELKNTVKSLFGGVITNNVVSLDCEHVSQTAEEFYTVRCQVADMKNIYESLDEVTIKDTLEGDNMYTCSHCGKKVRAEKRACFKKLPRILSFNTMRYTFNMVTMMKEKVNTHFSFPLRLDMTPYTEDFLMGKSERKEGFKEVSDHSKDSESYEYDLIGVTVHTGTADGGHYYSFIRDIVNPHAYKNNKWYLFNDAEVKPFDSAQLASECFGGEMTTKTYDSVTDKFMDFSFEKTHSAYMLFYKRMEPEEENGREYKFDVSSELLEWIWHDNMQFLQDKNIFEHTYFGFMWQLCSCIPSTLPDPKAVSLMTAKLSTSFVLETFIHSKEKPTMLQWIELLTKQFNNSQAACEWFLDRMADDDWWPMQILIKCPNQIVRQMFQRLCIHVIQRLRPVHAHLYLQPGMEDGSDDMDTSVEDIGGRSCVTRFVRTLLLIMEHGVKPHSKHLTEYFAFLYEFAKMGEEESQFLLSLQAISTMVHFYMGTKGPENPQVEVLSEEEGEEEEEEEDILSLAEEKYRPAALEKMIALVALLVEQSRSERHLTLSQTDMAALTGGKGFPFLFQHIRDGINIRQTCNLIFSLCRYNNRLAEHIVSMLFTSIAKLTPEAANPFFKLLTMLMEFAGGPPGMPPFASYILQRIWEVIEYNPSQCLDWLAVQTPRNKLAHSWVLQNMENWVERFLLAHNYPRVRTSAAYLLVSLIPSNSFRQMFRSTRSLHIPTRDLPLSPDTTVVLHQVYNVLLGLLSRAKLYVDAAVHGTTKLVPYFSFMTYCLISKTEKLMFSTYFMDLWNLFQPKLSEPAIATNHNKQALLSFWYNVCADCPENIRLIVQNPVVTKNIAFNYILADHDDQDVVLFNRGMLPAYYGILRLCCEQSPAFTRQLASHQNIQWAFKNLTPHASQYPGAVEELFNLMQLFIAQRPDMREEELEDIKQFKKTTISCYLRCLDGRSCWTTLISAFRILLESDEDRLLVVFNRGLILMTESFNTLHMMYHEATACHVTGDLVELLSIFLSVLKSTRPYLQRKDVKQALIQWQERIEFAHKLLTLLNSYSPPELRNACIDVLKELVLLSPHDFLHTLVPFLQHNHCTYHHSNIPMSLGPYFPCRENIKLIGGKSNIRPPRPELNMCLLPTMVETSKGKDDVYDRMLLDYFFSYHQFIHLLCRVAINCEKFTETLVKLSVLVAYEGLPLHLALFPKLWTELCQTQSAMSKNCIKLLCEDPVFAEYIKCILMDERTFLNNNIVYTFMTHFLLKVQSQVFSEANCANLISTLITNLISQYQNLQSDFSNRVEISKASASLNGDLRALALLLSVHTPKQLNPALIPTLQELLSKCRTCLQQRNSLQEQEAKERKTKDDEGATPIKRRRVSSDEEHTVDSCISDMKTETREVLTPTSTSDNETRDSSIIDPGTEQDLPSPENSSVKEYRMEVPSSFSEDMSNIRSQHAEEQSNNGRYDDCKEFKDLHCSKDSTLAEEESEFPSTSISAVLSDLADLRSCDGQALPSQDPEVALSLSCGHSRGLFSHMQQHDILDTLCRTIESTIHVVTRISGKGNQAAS

Cc1noc(N2CCN(C(=O)CCl)CC2)n1.Cl
inactive: USP34 0.028 | USP36 -0.0365 | USP38 -0.0491 | USP39 0.251 | USP4 0.0534
